This is a sample that favours compounds with a hit; in the whole collection about 2.4% have one here.
M1 PAM parental: M1 PAM counterscreen hit in parental CHO-K1 cells. 0.02% of 360,000 active. activation, % at 3 µM. ATP EC20, Fluo-8 calcium fluorescence; 0% at ATP EC20, 100% at ATP max;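 active = activation above the run cutoff, the mean activation of all test compounds plus 3 SD, cut at about 40% in these data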;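 note: peak over basal fluorescence ratio in a 140 s read after ATP addition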
CHO-K1 Ca ag: nonselective activator or artifact in parental CHO-K1 cells; Fluo-8 calcium fluorescence; scaled to maximal ATP response, vehicle zero; activation, % at 3 µM; 0.48% of 360,000 active; AID 602248; in the data active = activation above about 15%;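 note: untransfected CHO-K1 host cells lacking M1 receptor as counterscreen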
M1 ag: agonists of human M1 muscarinic receptor; AID 588814; P11229; activation, % at 3 µM; CHO-K1 hM1, Fluo-8 calcium fluorescence, agonist mode; 0% DMSO, 100% acetylcholine EC100; 0.33% of 360,000 active;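 active = activation above the run's mean compound activation plus 3 SD, cut at about 16% in these data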;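 note: peak over basal fluorescence ratio within a 140 s kinetic read after compound addition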
Target sequence (P11229 whole entry, looked up): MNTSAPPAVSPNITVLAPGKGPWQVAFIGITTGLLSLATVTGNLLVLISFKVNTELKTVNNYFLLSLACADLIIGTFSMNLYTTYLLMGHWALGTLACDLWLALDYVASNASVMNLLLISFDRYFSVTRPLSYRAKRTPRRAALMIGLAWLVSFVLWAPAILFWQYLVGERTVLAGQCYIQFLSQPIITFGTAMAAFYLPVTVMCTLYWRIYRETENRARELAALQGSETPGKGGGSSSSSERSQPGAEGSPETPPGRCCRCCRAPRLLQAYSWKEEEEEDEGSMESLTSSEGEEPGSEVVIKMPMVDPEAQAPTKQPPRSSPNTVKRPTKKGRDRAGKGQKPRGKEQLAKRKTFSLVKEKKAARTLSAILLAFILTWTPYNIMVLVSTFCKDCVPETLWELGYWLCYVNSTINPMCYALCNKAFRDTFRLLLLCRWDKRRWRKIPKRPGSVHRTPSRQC
CHO-K1 Ca antag: nonselective inhibitor or artifact in parental CHO-K1 cells | 0.6% of 360,000 active | inhibition, % at 3 µM | ATP-induced calcium, Fluo-8 fluorescence | AID 602250;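 active = inhibition above a per-plate cutoff, the plate's mean sample inhibition plus 3 SD, cut at about 24% in these data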;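 note: 0% = DMSO plus EC80 ATP and 100% = DMSO alone without ATP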
M1 antag: blocks human M1 muscarinic receptor. P11229. CHO-K1 hM1, Fluo-8 calcium fluorescence, ACh EC80 antagonist. inhibition, % at 3 µM. 1.3% of 360,000 active. AID 588852;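 active = percent inhibition above its own plate's cutoff, namely the mean of that plate's compound wells plus 3 SD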;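 note: peak over basal fluorescence ratio during 140 s after agonist addition; 0% = ACh EC80 plus DMSO and 100% = DMSO alone without agonist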
CHRM1 PAM: human CHRM1 positive allosteric modulation. P11229. CHO-K1 hM1, Fluo-8 calcium fluorescence, ACh EC20; 0% = ACh EC20, 100% = maximal ACh. activation, % at 3 µM. 0.088% of 360,000 active; in the data active = activation above about 19%, passing the limit was not always enough
Active calls of the source: *; . = no result given.

SMILES	M1 PAM parental	CHO-K1 Ca ag	M1 ag	CHO-K1 Ca antag	M1 antag	CHRM1 PAM
O=C(Nc1nc2ccc(F)cc2s1)C1CCN(S(=O)(=O)c2cc([N+](=O)[O-])ccc2Cl)CC1	1.5	6.8	-9.1	31.6*	32.4*	-21.8
CSc1ccc(CNc2ncc(-c3cccc([N+](=O)[O-])c3)n2C)cc1	-19.1	-0.3	-8.7	17.9	65.2*	-29.8
CC(C)c1nc2c(c(=O)c3ccccc3n2C)c(=O)n1CCc1ccccc1	14.5	20.8*	19.6*	-6.4	34.2	-24.8
COc1ccccc1CN1CC(C(=O)NCc2c(F)ccc(C)c2F)CCC1=O (stereo not given)	10.9	0.8	0.3	-12.3	-5.0	9.5
C=CCNc1nc(N)c([N+](=O)[O-])c(N2CCCCCC2)n1	15.7	5.0	-7.3	-13.5	-11.3	4.6
O=S(=O)(c1ccc2nc(N3CCN(c4ccccc4F)CC3)ccc2c1)N1CCCCC1	-5.6	2.1	-1.1	24.6*	2.9	-3.2
C=CCc1cc(Cl)ccc1OCCCNC(C)C	21.0	2.3	-11.8	-2.2	12.9	-9.2
CC(=O)NN1C(=O)/C(=C\c2ccc(Br)o2)SC1=S	5.2	0.7	-3.1	7.3	7.1	-5.9
CCN1CCN(S(=O)(=O)c2ccc(S(=O)(=O)N(CC)Cc3ccccc3)cc2)CC1	9.9	22.0*	-6.2	6.4	-3.8	-5.5
CN(C)/C=N/c1cnc(C(=O)c2ccc(Cl)cc2)n1C	-5.7	0.5	-1.5	7.5	10.2	26.0*
COc1ccc(CN2C(=O)c3cccnc3C2=O)cc1S(=O)(=O)N(C)c1cccc(C)c1	-7.0	1.1	-1.8	-3.3	13.7	-3.0
Nc1cc2c(cc1N)-c1ccccc1C2	-4.9	-0.2	-2.9	-2.7	4.8	-1.6
COc1cc(OC)c(OC)cc1CNCCSc1nnnn1C	10.9	18.8*	-7.9	0.9	-7.5	5.2
CC(C)N1CCC1(C)C(=O)Nc1cccc(C#N)c1 (stereo not given)	14.8	0.3	-4.5	1.8	6.6	4.2
CCOC(=O)C1=CCN(S(=O)(=O)c2ccc(C)cc2)C1c1cccc(Cl)c1 (stereo not given)	-3.5	-0.7	7.3	29.4*	-0.2	6.0
CCCCS(=O)(=O)N1CCCC(C(=O)NCC2CCCO2)C1 (stereo not given)	-18.0	0.3	-1.0	3.5	-20.2	13.6
COc1cccc(C(=O)OCC(=O)Nc2ccccc2N2CCOCC2)c1	12.1	1.7	-2.2	-4.7	-1.7	0.7
CSc1cccc(NS(=O)(=O)c2ccc3c(c2)CCN3C(C)=O)c1	-28.6	18.4*	-3.1	29.1*	31.1	-15.2
O=S(=O)(Nc1ccc(F)cc1)c1ccc(S(=O)(=O)N2CCOCC2)cc1	-3.6	34.0*	23.9*	7.5	9.6	-6.1
O=[N+]([O-])c1cccc(CSc2nnc(Cc3ccccc3)n2-c2ccc(F)cc2)c1	24.4	-0.5	-6.4	-9.4	-3.8	6.0
CC(O)(c1ccc(F)c(F)c1)c1nc(-c2ccncc2)cs1 (stereo not given)	-12.8	5.2	-3.4	12.8	3.9	-5.1
COc1ccccc1CCNC(C)CCc1ccc(O)cc1 (stereo not given)	14.6	1.1	-8.3	-7.7	10.6	-12.3
Clc1ccc(SCCOCCN2CCOCC2)cc1	-9.4	-0.1	-8.5	9.2	23.3	-9.9
CCNC(=O)c1c(NC(=O)c2cc(-c3cc(C)cc(C)c3O)n[nH]2)sc2c1CCCC2	-12.0	0.1	0.6	-9.6	-2.1	3.3
CCCNC(=O)c1ccc2nc(-c3ccccc3)c(-c3ccccc3)nc2c1	15.8	0.9	-3.6	-7.0	3.7	1.2
SMILES	M1 PAM parental	CHO-K1 Ca ag	M1 ag	CHO-K1 Ca antag	M1 antag	CHRM1 PAM
COC(=O)c1cc(S(=O)(=O)N2CCCCCC2)cn1C	4.6	2.0	-4.1	-19.6	-12.5	6.0
COc1ccc(/C=N/NC(=O)c2ccc(CN3C(=O)c4cccc5cccc3c45)cc2)cc1O	-9.4	0.4	23.1*	2.8	-0.3	1.4
Cc1ccc(S(=O)(=O)NCCC(=O)N2CCCCCCC2)cc1C	4.0	0.4	-2.6	3.4	-1.9	12.0
CN(C)c1nc(N)c2nccnc2n1	23.2	1.7	-2.3	-2.4	-5.4	4.5
Cc1ccc(NC(=O)CN(C)C(=O)C(Sc2ccccc2)c2ccccc2)cc1 (stereo not given)	3.7	0.8	-5.5	-8.7	-6.2	2.9
CCN(c1ccc(OC)cc1)S(=O)(=O)c1nnc(NC(=O)COc2ccccc2)s1	7.9	2.1	-2.0	-3.1	-5.2	3.8
O=Nc1c(O)[nH]c2ccc(Cl)c(Cl)c12	-5.5	0.4	-2.7	3.9	9.2	-3.9
CCOC(=O)[C@@H]1[C@H]2COc3ccccc3[C@H]2N2C(=O)N(c3ccc(C(F)(F)F)cc3)C(=O)[C@]12C	4.4	5.0	-1.5	-5.2	34.2*	-20.5
CC(=O)c1c(C)[nH]c(C(=O)Nc2cccc(C#N)c2)c1C	-5.9	8.0	1.9	-10.3	5.2	-2.9
Cn1c(-c2ccccc2)cnc1NCc1cccc([N+](=O)[O-])c1	12.8	0.7	-8.9	-8.6	36.2*	-23.4
CCC(=O)NCC(c1ccco1)N1CCN(c2ccc(OC)cc2)CC1 (stereo not given)	6.9	17.3*	8.0	-0.9	-10.3	10.8
CN(C)S(=O)(=O)c1ccc(C(=O)OCC2COC(C)(C)O2)cc1 (stereo not given)	-8.6	0.9	-2.7	-1.6	5.8	2.4
COc1ccc(N(C)S(=O)(=O)c2cccc(C(=O)OCC(=O)c3c(N)n(C)c(=O)n(C)c3=O)c2)cc1	-15.6	20.6*	6.4	8.1	41.8*	-22.7
COc1cc(N)c(Cl)cc1C(=O)OCC(=O)NC(=O)NCc1ccco1	-15.7	0.0	3.8	13.1	-18.4	11.2
CCN(c1cccc(C)c1)C(C(=O)Nc1ccc(OC)cc1)c1cc2c(cc1[N+](=O)[O-])OCO2 (stereo not given)	24.3	0.7	-6.1	-16.7	-4.1	6.8
COc1ccc(NC(=O)CN2CCN(C3c4ccccc4-c4ccccc43)CC2)c(OC)c1	52.1*	0.2	-1.1	-43.9	-4.7	1.8
O=C(Nc1ccccc1)c1cc(C2CCCN(C(=O)C3CC3)C2)on1 (stereo not given)	28.1	1.8	-5.2	-11.2	-10.1	6.2
CCCCCCCCN1C(=O)[C@H](CC(=O)N2CCN(C(=O)C3CC3)CC2)C[C@@]2(C(=O)OCC)CCCC=C12	6.1	1.2	.	-10.0	.	.
O=C(NCC(c1ccco1)N1CCCC1)c1ccc(S(=O)(=O)Nc2ccccc2F)cc1 (stereo not given)	-4.0	3.0	-6.8	0.1	65.5*	-24.6
O=S(=O)(/N=C(/Nc1cccnc1Cl)c1ccccc1)c1ccccc1	-12.5	0.2	-4.3	-5.7	13.3	-8.1
Cc1c(NC(=O)/C(=C/c2cccs2)c2cccs2)c(=O)n(-c2ccccc2)n1C	11.4	-0.1	-11.4	-7.4	53.8*	-26.6

High-throughput results from PubChem BioAssay.
